From the OligoGym collection

biological target: SLC10A3; test: pooled miR-30 sensor sort-seq; sequence = guide strand; settings: shRNA
Also: reference of the scale not given here.

| Sequence | sensor-assay potency score (higher = more potent) |
| --- | --- |
| TCTCCAATGCTCAAGTAGCGGC | -0.783 |
| TTAAGGGACCTGTGCCACCACC | -1.35 |
| TTCAGCAGGTGAGACCTTGATG | -1.03 |
| TCTTCAGCAGGTGAGACCTTGA | -0.622 |
| TAGTGCATGAGAACTTTGGTGG | 0.0901 |
| TTGGGTTTTCCGAGAAGTGGGC | 0.0759 |
| AAAGATAAGAGGCAGGAGCAGG | -0.888 |
| TTGATGCAGAAGTCTCTCCGCT | -0.433 |
| TAGAGGATTGGGTTTTCCGAGA | -0.917 |
| TCTTGATGGTCAGCACCTCTGT | -1.25 |
| TCAAACTCCATCACAGAGCCAT | -0.169 |
| TTTTCTGAGTGCATAGTGCATG | -0.554 |

biological target: SLC10A7; test: as above; settings: shRNA

| Sequence | sensor-assay potency score (higher = more potent) |
| --- | --- |
| TATTGTTGCAACAGCAATGTAG | 0.00955 |
| ATCATGAGGAGTACACTGCTGC | -0.556 |
| TTACTTACCAAAAAACTTCCAA | 0.24 |
| TAAACTATGTTTACTTACCAAA | -1.05 |
